# DAX1 inh-1 – inhibitors of DAX1 repression of SF-1 activated StAR promoter; HEK293T StAR-luciferase reporter, SF-1/DAX-1 repression relief; inhibition, % at 6.8 µM; 370,000 compounds, 1.1% hits; AID 652010;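 active = inhibition above the mean over all tested compounds plus 3 SD, cut at about 3.6% in these data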;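 also: higher inhibition means more luminescence from relief of DAX-1 repression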
# DAX1 inh-2 – inhibitors of human orphan nuclear receptor DAX1 (NR0B1); HEK293 Gal4-DAX1 luciferase reporter, luminescence; inhibition, % at 6.75 µM; 340,000 compounds, 0.99% hits; AID 504766;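 active = inhibition above the mean over all tested compounds plus 3 SD, cut at about 4.2% in these data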;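 also: inhibition shows as a rise in luminescence from relieved DAX1 repression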
# ssDAF12 agonist – S. stercoralis DAF-12 activation, primary screen; HEK293 ssDAF-12/GRIP1 lit1-tk-luc reporter, luminescence; % of 3 µM dafachronic acid response; activation, % at 6.8 µM; 370,000 compounds, 1% hits;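 active = activation above the mean over all tested compounds plus 3 SD, cut at about 0.9% in these data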
# AHR act – activators of human aryl hydrocarbon receptor | 320,000 compounds, 2.5% hits | AHR-responsive luciferase reporter cells, luminescence | activation, % at 5 µM | P35869; in the data active = activation above about 47%
# hgDAF12 agonist – activates the H. glycines DAF-12 receptor ligand-binding domain | HEK293 GAL4-hgDAF12 UAS-luciferase reporter, agonist luminescence; normalized to butyrate control | activation, % at 6.8 µM | 370,000 compounds, 1.8% hits;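 active = activation above a cutoff set at the mean of all screened compounds plus 3 SD, cut at about 10% in these data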
# hcDAF12 agonist – activates DAF-12 receptor from parasite H. contortus; HEK293 hcDAF-12 lit1-tk-luc reporter, luminescence; 0% DMSO, 100% Δ7-dafachronic acid; activation, % at 6.8 µM; 370,000 compounds, 1.4% hits; AID 652067;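 active = activation above the mean of all tested compounds plus 3 SD, cut at about 5.5% in these data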
# LXRb hcDAF ctr – counter-screen for hcDAF-12 agonists: agonists of human LXR-beta; activation, % at 6.8 µM; 3,400 tested, under 10 active; HEK293 Gal4-LXR tk-luc reporter, luminescence, 24 h; normalized: DMSO 0%, positive control 100%; shares compounds with hcDAF12 agonist; AID 743027;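 active = mean percent activation of the reporter above a cutoff set as the average over tested compounds plus their standard deviation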
# hcDAF12 conf – confirmation of H. contortus DAF-12 agonists. HEK293 hcDAF-12 lit1-tk-luc reporter, luminescence; % of Δ7-dafachronic acid response. activation, % at 6.8 µM. shares compounds with hcDAF12 agonist. 3,400 compounds, 61% hits;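 active = mean activation across triplicate tests above the threshold derived from the earlier primary screen, cut at about 5.5% in these data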
# Numbers stand for hits; i = inactive; nt = not tested or not shown. Compounds with a hit are over-represented: about 5.7% of the library has one in this group of screens.
SMILES,DAX1 inh-1,DAX1 inh-2,ssDAF12 agonist,AHR act,hgDAF12 agonist,hcDAF12 agonist,LXRb hcDAF ctr,hcDAF12 conf
Cc1ccc(C)c(NC(=O)c2cc3ccccc3o2)c1,i,i,i,nt,11,7.8,i,9.4
CN(C)Cc1c(O)c(Cl)cc2c3c(c(=O)oc12)CCCC3,i,i,i,i,i,i,nt,nt
O=C(NNc1nc2ccccc2s1)Nc1ccccc1,i,i,i,59,i,7.2,i,i
CSc1ccc(CCNC(=O)CSc2ccsc2[N+](=O)[O-])cc1,i,i,i,i,i,i,nt,nt
CCOc1ccc(NC(=O)Nc2cccs2)cc1,i,i,i,i,11,7.3,i,i
O=C(N/N=C/c1c(Cl)[nH]c2ccccc12)c1ccc2c(c1)OCCO2,i,nt,1.3,i,i,9.1,i,9.1
CC(C)(C)c1ccc(C(=O)NC(=S)NNC(=O)c2cccs2)cc1,i,i,i,74,i,21,i,i
CCOC(=O)c1nc2ccccc2nc1C,i,i,i,i,i,6.9,i,i
CCCn1c(SC(C)C(=O)NCC2CCCO2)nc2cc(Cl)ccc2c1=O (configuration not stated),i,i,i,i,i,i,nt,nt
Cc1ccccc1NC(=S)N1CCCCCC1,i,i,i,nt,i,i,nt,nt
O=C(Nc1ccc2oc(-c3ccccc3F)nc2c1)c1ccccc1F,i,i,i,i,i,i,nt,nt
Cc1ccc(-n2nc3cc(C)c(N)cc3n2)cc1,3.9,i,2.5,i,11,15,i,16
CC(C)(C)c1ccc(C(=O)NCC(=O)OCC(=O)N2CCN(S(=O)(=O)c3ccc(Cl)cc3)CC2)cc1,i,i,i,i,i,15,i,i
[O-][n+]1c2ccccc2c2n1CCCN=C2c1ccc(Cl)cc1,i,i,i,51,i,8.0,i,8.6
CSc1ncccc1C(=O)OCC(=O)c1cc(C)n(CC2CCCO2)c1C (configuration not stated),i,i,i,i,i,i,nt,nt
Cc1cnc(NC(=O)CSc2nnc(-c3ccccc3)o2)s1,i,6.4,i,i,i,8.4,i,i
Cc1ccc(NCc2nc3ccccc3n2C)c(C)c1,3.7,i,i,76,12,12,i,11
O=C(CS(=O)(=O)c1ccccc1)Nc1nc2ccccc2s1,i,i,i,i,i,7.1,i,i
CCc1ccc(-n2nc3cc(C)c(N)cc3n2)cc1,i,i,4.1,i,14,16,i,20
COc1ccccc1NC(=O)C1CCN(c2ncnc3c2nc2n3CCCCC2)CC1,i,i,i,i,i,i,nt,nt
COc1ccc(NC(=O)Nc2cccc(C)n2)c(OC)c1,i,i,i,i,i,i,nt,nt
O=C(COC(=O)C1CCN(c2ccc(C(F)(F)F)cn2)CC1)NCc1ccc(Cl)cc1Cl,i,i,i,i,i,i,nt,nt
COc1ccc(CC(=O)N/N=C/c2cc(Br)cs2)cc1OC,i,i,i,i,i,i,nt,nt
CCOC(=O)c1cccc(NC(=O)CN2C(=O)C3C4C=CC(C4)C3C2=O)c1 (configuration not stated),i,i,i,i,i,i,nt,nt
O=C(C1=NN[C@@H]2C(=O)N(c3cccc(F)c3)C(=O)[C@H]12)c1ccc2ccccc2n1,i,i,i,99,i,9.0,i,i
SMILES,DAX1 inh-1,DAX1 inh-2,ssDAF12 agonist,AHR act,hgDAF12 agonist,hcDAF12 agonist,LXRb hcDAF ctr,hcDAF12 conf
Cc1cc2cc(OCc3ccccc3)ccc2n1C,i,i,i,i,i,6.7,i,i
CC(=NNc1nc2ccccc2s1)c1ncccn1,i,i,i,nt,12,11,i,i
CC(=O)Nc1c(-c2ccc3ccccc3c2)nc2ccccn12,i,4.2,1.9,51,i,7.6,i,7.3
O=C(Nc1ccccn1)c1cc2ccccc2o1,i,i,i,i,i,10,i,13
COc1cccc(-c2ccc(NC(=O)C3CCCN(Cc4cc(C)[nH]n4)C3)cc2)c1 (configuration not stated),i,i,i,i,i,7.0,i,i
COC1=C(OC)C(=O)C(Sc2ccc3ccccc3c2)=CC1=O,i,i,i,nt,i,i,nt,nt
Cc1sc(NC(=O)COc2cccc(-n3cnnn3)c2)c(C#N)c1C,i,i,i,i,i,i,nt,nt
Nc1[nH]c2cc(Cl)ccc2c1C(=O)NCCc1ccc(Cl)cc1,i,nt,i,nt,i,6.6,i,7.2
O=S(=O)(/N=C/c1ccccc1O)c1cccs1,i,i,i,i,i,i,nt,nt
O=S(=O)(c1ccc(F)cc1)N1CCN(CCc2ccccc2)CC1,i,i,i,i,i,6.8,i,i
CCCSC1=N/C(=C\C=C\c2ccco2)C(=O)S1,i,i,i,i,i,i,nt,nt
COc1cccc2cc(C(=O)Nc3ccccc3C)/c(=N/O)oc12,i,i,i,i,i,9.2,i,6.3
O=C(Nc1nc2ccccc2[nH]1)c1cccc(Br)c1,i,i,i,57,12,8.6,i,7.1
COc1ccc(C)cc1NC(=O)n1ncc2cc(Cl)ccc21,i,i,i,56,i,7.4,i,i
COc1ccc(NC(=O)c2c(Cl)n(C)c3ccccc23)cc1,i,i,1.0,i,i,8.2,i,6.9
COc1cccc(C(=O)Nc2nc3ccccc3[nH]2)c1,i,i,i,i,11,7.4,i,8.0
CCCc1nc2ccc(C)cn2c1Cc1ccccc1OC,i,nt,i,nt,i,i,nt,nt
C(=N\Nc1nc2ccccc2[nH]1)/c1ccccn1,i,i,i,nt,i,i,nt,nt
Cc1ccc(NC(=O)Nc2ccccc2)cc1[N+](=O)[O-],i,i,i,i,i,7.5,i,i
COCCNC(=O)C1(C)Cc2c(-c3cccc(NC(C)=O)c3)ccnc2O1 (configuration not stated),i,nt,i,nt,i,i,nt,nt
NS(=O)(=O)c1ccc(CCNC(=O)CSc2nc3ccccc3c3nc(CCN4CCCCC4)nn23)cc1,i,i,i,i,i,i,nt,nt
COc1ccc(C(=O)N2N=C(c3cccc(OC)c3)CC2(O)C(F)(F)F)cc1 (configuration not stated),i,i,i,i,i,i,nt,nt
CC1CCC(NC(=O)Cn2c(=O)[nH]c3ccsc3c2=O)CC1 (configuration not stated),i,i,i,i,i,i,nt,nt
Cc1cccc(-c2cc3nc(C)cc(C)n3n2)c1,i,i,1.6,i,i,8.6,i,11
O=C(CSc1ccc(-c2cccnc2)nn1)N1CCCC1,i,i,i,i,i,i,nt,nt
